Source: PubChem BioAssay AID1159580 (chemical genetic matrix, 2015)
“And” between values parts separate entries of the source, which are not always exact repeats. Equal entries are not always repeated. The campaign covered roughly 5,500 compounds. About 2,000 (36%) were called active. Another 18% or so got no clear call; they are omitted. Cut-off read from the data, not from the text of the source: active = normalized growth mostly below about 0.91 (no sharp cut-off); inconclusive = no clear call, values can overlap the other calls; inactive = mostly above about 0.92. Some of the results follow.

Experiment: chemical genetic growth profiling, strain panel (AID 1159580);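 note: tested at 20 µM; growth read once vehicle control cultures reached saturation at 30 °C; 1 = growth at the plate median or of vehicle wells; lower values mean less growth of the strain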
Details: S. cerevisiae deletion strains, growth OD

Measured: normalized growth

Cc1ccc(C(=O)c2ccc(CC(=O)O)n2C)cc1
inactive: locus YAL021C, strain ccr4, hits give low values 1.03 | locus YAL026C, strain drs2, hits give low values 1.02 | locus YAL030W, strain snc1, hits give low values 1.01 | locus YBL061C, strain skt5, hits give low values 1.01 | locus YBR009C, strain hhf1, hits give low values 0.973 | locus YBR021W, strain FUR4, hits give low values 1.01 | locus YBR023C, strain chs3, hits give low values 1 | locus YBR229C, strain ROT2, hits give low values 1 | locus YBR231C, strain swc5, hits give low values 1.02 | locus YBR279W, strain paf1, hits give low values 1 | locus YCL011C, strain gbp2, hits give low values 0.999 | locus YCL016C, strain dcc1, hits give low values 0.996 | locus YCL029C, strain bik1, hits give low values 0.968 | locus YCL061C, strain MRC1, hits give low values 0.995 | locus YCL069W, strain vba3, hits give low values 0.986 | locus YCR088W, strain abp1, hits give low values 1 | locus YDL005C, strain med2, hits give low values 1.03 | locus YDL035C, strain GPR1, hits give low values 1.01 | locus YDL040C, strain nat1, hits give low values 1.01 | locus YDL074C, strain BRE1, hits give low values 1.01 | locus YDL101C, strain DUN1, hits give low values 1.01 | locus YDL134C, strain PPH21, hits give low values 0.996 | locus YDL185W, strain tfp1, hits give low values 0.977 | locus YDL192W, strain arf1, hits give low values 0.98 | locus YDR001C, strain nth1, hits give low values 1 | locus YDR069C, strain doa4, hits give low values 0.999 | locus YDR101C, strain arx1, hits give low values 0.985 | locus YDR137W, strain rgp1, hits give low values 1 | locus YDR150W, strain NUM1, hits give low values 1.01 | locus YDR159W, strain sac3, hits give low values 0.956 | locus YDR162C, strain NBP2, hits give low values 0.995 | locus YDR195W, strain ref2 1.03 | locus YDR297W, strain sur2, hits give low values 0.991 | locus YDR318W, strain mcm21, hits give low values 0.956 | locus YDR334W, strain swr1, hits give low values 1.01 | locus YDR335W, strain msn5, hits give low values 1.01 | locus YDR388W, hits give low values 0.972 | locus YDR392W, strain spt3, hits give low values 0.88 | locus YDR502C, strain sam2, hits give low values 0.97 | locus YEL003W, strain gim4, hits give low values 1.01 | locus YEL037C, strain rad23, hits give low values 0.999 | locus YEL061C, strain CIN8 (second series), hits give low values 0.999 | locus YEL061C, strain CIN8, hits give low values 0.998 | locus YER015W, strain faa2, hits give low values 1.01 | locus YER016W, strain bim1, hits give low values 0.999 | locus YER110C, hits give low values 0.969 | locus YER111C, strain swi4, hits give low values 1.01 | locus YER155C, strain BEM2 (second series), hits give low values 0.957 | locus YER155C, strain BEM2, hits give low values 0.996 | locus YER167W, strain BCK2, hits give low values 0.998 | locus YFR010W, strain ubp6, hits give low values 0.997 | locus YGL078C, strain dbp3, hits give low values 0.977 | locus YGL086W, strain mad1, hits give low values 0.985 | locus YGL167C, strain pmr1, hits give low values 1.01 | locus YGL173C, strain kem1, hits give low values 0.985 | locus YGL227W, strain vid30, hits give low values 1 | locus YGL240W, strain doc1, hits give low values 1.01 | locus YGL248W, strain PDE1, hits give low values 1.02 | locus YGL253W, strain hxk2, hits give low values 0.992 | locus YGR078C, strain PAC10, hits give low values 1 | locus YGR135W, strain pre9, hits give low values 0.97 | locus YGR229C, strain SMI1, hits give low values 1.01 | locus YGR252W, strain gcn5, hits give low values 0.975 | locus YHR013C, strain ard1, hits give low values 1.03 | locus YHR027C, strain rpn1, hits give low values 1.01 | locus YHR030C, strain SLT2, hits give low values 1 and 0.957 | locus YHR079C, strain IRE1 (second series), hits give low values 0.964 | locus YHR079C, strain IRE1, hits give low values 0.976 | locus YHR094C, strain hxt1, hits give low values 0.973 | locus YHR129C, strain ARP1, hits give low values 1 | locus YHR142W, strain chs7, hits give low values 1.02 | locus YHR200W, strain rpn10, hits give low values 0.979 | locus YIL066C, strain RNR3, hits give low values 1 | locus YIL073C, strain SPO22, hits give low values 0.924 | locus YIL125W, strain kgd1, hits give low values 0.985 | locus YIR030C, strain dcg1, hits give low values 0.978 | locus YJL092W, strain hpr5, hits give low values 1.02 | locus YJL095W, strain BCK1 (second series), hits give low values 1.02 | locus YJL095W, strain BCK1, hits give low values 1.01 and 0.969 | locus YJL115W, strain asf1, hits give low values 1.03 | locus YJL129C, strain trk1, hits give low values 1.02 | locus YJL134W, strain LCB3, hits give low values 1 | locus YJL154C, strain vps35, hits give low values 1.01 | locus YJL164C, strain tpk1, hits give low values 0.997 | locus YJL166W, strain qcr8, hits give low values 1.02 | locus YJL168C, strain set2, hits give low values 0.975 | locus YJL187C, strain SWE1 (second series), hits give low values 1 | locus YJR043C, strain POL32, hits give low values 0.995 | locus YJR066W, strain TOR1, hits give low values 0.929
